Our source for the growth values is PubChem BioAssay (NCI).

What all share (assay): NCI-60 one-dose screen, 48 h (100 = growth as untreated, 0 = no growth, -100 = all killed)
What all share (conditions): 10 µM unless noted

Experiment [1] has as its system HCT-15 colon.
Experiment [2] relates to HT29 colon.
The subject of experiment [3] is SNB-75 CNS.
The test system of experiment [4] is SNB-19 CNS.
For experiment [5], the system named is U251 CNS.
The subject of experiment [6] is PC-3 prostate.
Experiment [7] relates to SK-MEL-5 melanoma.
The subject of experiment [8] is UACC-62 melanoma.
Experiment [9] concerns LOX IMVI melanoma.
The subject of experiment [10] is SK-MEL-28 melanoma.
The test system of experiment [11] is SK-MEL-2 melanoma.
Experiment [12] concerns EKVX NSCLC.
Experiment [13] concerns SN12C renal.
Experiment [14] relates to UO-31 renal.
For experiment [15], the system named is TK-10 renal.
The test system of experiment [16] is ACHN renal.
For experiment [17], the system named is CAKI-1 renal.
The subject of experiment [18] is A498 renal.
Experiment [19] deals with CCRF-CEM leukemia.
In experiment [20] the test system is MOLT-4 leukemia.

This is part of a sample that, as a whole, favours compounds with a hit. Of some 83,000 tested, about 20% had one in any assay.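 48-hour exposure, single concentration, 96-well plates; percent growth endpoint where 0 means no net growth. Active: below 10.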 A number with no mark means an inactive call. Activity calls are given as the source filed them.

`O=S(=O)(NCCCNc1nccc(-c2c(-c3ccc(F)c(O)c3)nc3sccn23)n1)c1ccc(Cl)cc1`: the growth was 82.7% in experiment [1]; 70.1% in experiment [2]; 122% in experiment [3]; 115% in experiment [4]; 84.5% in experiment [5]; 58.7% in experiment [6]. The growth in experiment [7] is 47.2%; in experiment [8] it was 6.74% (active); in experiment [9] it was 45.5%; in experiment [10], 23.3%; in experiment [11], 27.7%; in experiment [12] it was 101%. In addition, the growth in experiment [13] was 77.4%; in experiment [14], 67.8%; in experiment [15], 135%; in experiment [16] it was 65.9%; in [17], 54.7%; in experiment [18] it was 109%. Further, the growth was 35.2% in experiment [19] and 46.1% in experiment [20].

Regarding `COc1ccc(/C(=N/O)c2cc(OC)c(OC)c(OC)c2)c(OC)c1N`, the growth in experiment [1] is 24.5%; in experiment [2], 13.7%; in [3] it was 8.03% (active); in experiment [4] it was 45.2%; in experiment [5], 27.5%; in experiment [6], 19.2%. In addition, the growth in experiment [7] is 14.4%; in [8], 31.7%; in [9], 45%; in [10], 59.2%; in experiment [11], 36.5%; in experiment [12] it was 47.4%. Moreover, the growth in [13] was 52.8%; in experiment [14], 49.3%; in [15], 35.3%; in experiment [16], 43.3%; in experiment [17], 23.9%; in experiment [18], -4.33% (active). Also, the growth in experiment [19] was 22.3%.

On to `COc1ccc2c(c1)NC(=O)CN2c1nc(NC2CC2)nc2ccccc12`, for which the growth is 10.5% in experiment [1]; 3.45% (active) in experiment [2]; 31.4% in experiment [3]; 29.9% in [4]; 11.8% in [5]; 4.75% (active) in [6]. The growth was -55.3% (active) in [7]; 26.1% in [8]; 34.9% in experiment [9]; 54.7% in experiment [10]; 25.7% in experiment [11]; 27.8% in experiment [12]. For the same molecule, the growth was 39.1% in [13]; 28.7% in [14]; 23.6% in [15]; 24.9% in experiment [16]; 32.9% in experiment [17]; -12.8% (active) in [18]. Besides, the figures for the growth in experiment [19] and in experiment [20] were 31.7% and 33.9%, respectively.

`O=S(=O)(NCCCNc1cc(-c2cn(-c3ccccc3)nc2-c2cccc(O)c2)ccn1)c1ccc(Cl)cc1`: the growth in experiment [1] is -5.43% (active); in [2], -32.7% (active); in experiment [3], 20.3%; in experiment [4] it was 43.8%; in experiment [5] it was 13.8%; in [6], 1.79% (active). Moreover, the growth in experiment [7] was -19.5% (active); in experiment [8], 17.1%; in experiment [9] it was 3.96% (active); in experiment [10] it was -27.5% (active); in experiment [11], 5.9% (active); in [12] it was 27.6%. Moreover, the growth was 34.5% in experiment [13]; 10% in experiment [14]; 33.5% in experiment [15]; 17% in experiment [16]; 15.3% in experiment [17]; 26.4% in experiment [18]. The growth is 11.6% in experiment [19] and 4.49% (active) in experiment [20].

Regarding `CCN(Cc1ccc(CN(CC)C(=O)C(Br)Br)cc1)C(=O)C(Br)Br`, the growth was 24.5% in [1]; 6.76% (active) in experiment [2]; 54.9% in experiment [3]; 60.8% in [4]; -9.38% (active) in experiment [5]; 41.3% in experiment [6]. In addition, the growth was 12.3% in experiment [7]; 18.2% in experiment [8]; 37.1% in experiment [9]; 36.7% in experiment [10]; 76.9% in [11]; 31.3% in experiment [12]. The growth is 48.9% in experiment [13]; 52.2% in experiment [14]; 48.1% in experiment [15]; 12.1% in experiment [16]; 28.3% in experiment [17]; 38.3% in [18]. The growth is 24.9% in [19] and 34.2% in [20].

As to `COc1ccc(/C=C/C(=O)/C=C/c2cc3ccc(Cl)cc3[nH]c2=O)cc1`, the growth is 87.4% in experiment [1]; 80.6% in experiment [2]; 76.2% in [3]; 80.9% in [4]; 53.3% in experiment [5]; 76.1% in [6]. Besides, the growth in experiment [7] was 98.6%; in [8], 72.1%; in experiment [9], 48.5%; in experiment [10], 103%; in experiment [11], 94%; in experiment [12], 84.7%. The growth in [13] was 85.7%; in [14], 75.7%; in experiment [15], 124%; in experiment [16], 88.6%; in experiment [17], 93.2%; in [18], 92.7%. For the same molecule, the figures for the growth in experiment [19] and in experiment [20] were 56.8% and 65.3%, respectively.

On to `Nc1nc(N)c2nc(CNc3ccc(C(=O)CC(CCC(=O)O)C(=O)O)cc3)cnc2n1` (centres undefined), for which the growth is 33.3% in [1]; 36.7% in experiment [2]; 71.7% in experiment [3]; 42.9% in [4]; 36.2% in experiment [5]; 33.6% in experiment [6]. For the same molecule, the growth was 22.8% in experiment [7]; 26.6% in [8]; 20.5% in [9]; 68.7% in experiment [10]; -6.72% (active) in experiment [11]; 42.8% in [12]. For the same molecule, the growth in experiment [13] was 30.9%; in experiment [14], 8.63% (active); in [15], 74.7%; in experiment [16] it was 27.2%; in experiment [17] it was -3.87% (active); in experiment [18], 51.4%. Also, the values for the growth in experiment [19] and in [20] were 17.8% and 33%, respectively.

Turning to `c1cncc(CNc2ccccc2-c2nnc(Nc3ccc4c(c3)OCCO4)o2)c1`, the growth in experiment [1] was 19%; in [2] it was 2.31% (active); in [3], 33.1%; in experiment [4] it was 38.1%; in experiment [5] it was 30.8%; in [6], 36.5%. Besides, the growth in experiment [7] is -9.92% (active); in experiment [8], 39.8%; in [9], 27.1%; in experiment [10], 68.9%; in [11] it was 15.8%; in [12] it was 49.8%. The growth in [13] was 37.7%; in experiment [14] it was 47.1%; in experiment [15], 63.1%; in [16] it was 40.4%; in [17] it was 34.3%; in [18], 11.3%. The growth in [19] was 14%; in [20] it was 22.1%.
